Some test systems named below: DU-145 prostate; K-562 leukemia; MALME-3M melanoma; MDA-MB-231 breast; RXF 393 renal; SF-268 CNS; SF-539 CNS; UACC-257 melanoma; M14 melanoma; SF-295 CNS.
Common to all, as to test: NCI-60 one-dose screen, 48 h (100 = growth as untreated, 0 = no growth, -100 = all killed)
Settings in all cases: 10 µM unless noted

Each structure is given as a SMILES string. Compounds without any hit were thinned out: in the full panel of roughly 83,000, 20% have a hit.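 Testing used 96-well plates and a 48-hour single-concentration exposure. Example: -40 means 40% of the starting cells died.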 Unmarked numbers belong to inactive results. Activity calls are given as the source filed them. How the source made its calls: active means growth percent below 10; inactive means the rest.

Regarding `N#C[S-].[Au+].c1ccc(CN2[CH-]N(Cc3ccccc3)C(c3ccccc3)=C2c2ccccc2)cc1`, the growth in the test with DU-145 prostate was 23.6%; with K-562 leukemia it was 0.413% (active); in the test on MALME-3M melanoma, -5.77% (active); in the test with MDA-MB-231 breast it was -36% (active); with RXF 393 renal, 3.56% (active); in the test on SF-268 CNS, 29.9%. Besides, the growth with SF-539 CNS is 22.9%; in the test with UACC-257 melanoma, -9.77% (active); in the test on M14 melanoma, 15.8%.
As for `O=P1(NCCCl)OCCCN1CCCl` (stereo unspecified), the growth is 110% with DU-145 prostate; 95.8% in the test with K-562 leukemia; 120% with MALME-3M melanoma; 120% in the test with MDA-MB-231 breast; 109% in the test on SF-268 CNS; 99.2% in the test with SF-295 CNS. Besides, the growth is 98.3% in the test with SF-539 CNS, 116% in the test on UACC-257 melanoma and 106% in the test on M14 melanoma.
With `C[C@]12CC[C@@H]3c4ccc(Oc5nc(N6CC6)nc(N6CC6)n5)cc4CC[C@H]3[C@@H]1CCC2=O`, the growth is 7.1% (active) in the test with DU-145 prostate; 18% in the test on K-562 leukemia; 65.4% in the test with MALME-3M melanoma; 74.5% in the test on MDA-MB-231 breast; -6.13% (active) with RXF 393 renal; 29.9% with SF-268 CNS. Also, the growth in the test with SF-539 CNS was 21.6%; in the test on UACC-257 melanoma, 65.5%; in the test with M14 melanoma, 44.7%.
Regarding `ClCCN(CCCl)c1ccc(/C=N/Nc2ncnc3nc[nH]c23)cc1`, the growth was 62.8% in the test with DU-145 prostate; 61.2% in the test on K-562 leukemia; 106% in the test with MALME-3M melanoma; 96.2% in the test with MDA-MB-231 breast; 58.9% in the test on SF-268 CNS; 57.8% in the test on SF-295 CNS. For the same compound, the growth in the test with SF-539 CNS was 72.7%; in the test with UACC-257 melanoma, 106%; in the test with M14 melanoma, 76.7%.
Turning to `COc1ccc(/C=C\c2cc(OC)c(OC)c(OC)c2)cc1OCC(=O)Nc1nc2ccc(F)cc2s1`, the growth with DU-145 prostate is 30.2%; in the test on K-562 leukemia, 38.1%; with MALME-3M melanoma it was 38.3%; in the test on MDA-MB-231 breast, 46.7%; with RXF 393 renal, 9.41% (active); in the test with SF-268 CNS, 49.2%. Besides, the growth is 26.7% in the test with SF-539 CNS, 51% with UACC-257 melanoma and 51.9% in the test with M14 melanoma.
Consider `ClCCN(CCCl)c1nc(Cl)c(C2CC(c3ccccc3)=NN2c2cc(Cl)cc(Cl)c2)s1` (stereo unspecified), for which the growth is 107% in the test with DU-145 prostate; 99.1% in the test with K-562 leukemia; 103% in the test with MALME-3M melanoma; 98.7% with MDA-MB-231 breast; 96.7% with SF-268 CNS; 107% with SF-295 CNS. Moreover, the growth in the test with SF-539 CNS was 101%; in the test with UACC-257 melanoma, 95.9%; with M14 melanoma, 108%.
As for `O=C(Nc1ccc(Cl)cc1)Nc1nccs1`, the growth is 17.7% with DU-145 prostate; 15.1% in the test on K-562 leukemia; 45.2% in the test on MALME-3M melanoma; 46.5% in the test on MDA-MB-231 breast; 2.93% (active) with RXF 393 renal; 48.8% in the test on SF-268 CNS. Moreover, the figures for the growth in the test with SF-539 CNS, in the test with UACC-257 melanoma and in the test with M14 melanoma were 10.8%, 44.3% and 18.1%, respectively.
With `O=C(O)C(O)C(O)C1[O][Sb]([c]2ccc([N+](=O)[O-])cc2)[O]C1CO` (stereo unspecified), the growth with DU-145 prostate is 116%; in the test on K-562 leukemia, 99.6%; in the test on MALME-3M melanoma, 116%; with MDA-MB-231 breast, 99.3%; with SF-268 CNS, 106%; in the test with SF-295 CNS, 101%. Besides, the growth is 102% in the test with SF-539 CNS, 95.7% in the test on UACC-257 melanoma and 106% in the test on M14 melanoma.
Turning to `CCCc1cc(O)c2c3c(c(=O)oc2c1)CN(C)CC3`, the growth in the test on DU-145 prostate is 43%; with K-562 leukemia it was 12%; with MALME-3M melanoma, -1.24% (active); with MDA-MB-231 breast, 60.4%; with RXF 393 renal it was 10.9%; in the test on SF-268 CNS, 37%. For the same compound, the growth was 31.7% in the test with SF-539 CNS, 68.5% with UACC-257 melanoma and 16.4% with M14 melanoma.
Consider `Cc1ccc(S(=O)(=O)F)cc1C(=O)O`, for which the growth was 104% in the test with DU-145 prostate; 109% with K-562 leukemia; 86.8% in the test on MALME-3M melanoma; 107% in the test with MDA-MB-231 breast; 101% in the test with SF-268 CNS; 95.1% in the test with SF-295 CNS. Moreover, the growth was 94% in the test with SF-539 CNS, 93.3% in the test with UACC-257 melanoma and 110% in the test on M14 melanoma.
With `CN1C(=O)C23CC4(C56CC78SSC(CO)(C(=O)N7C5Nc5ccccc56)N(C)C8=O)c5ccccc5NC4N2C(=O)C1(CO)SS3` (stereo unspecified), the growth in the test with DU-145 prostate is -100% (active); in the test on K-562 leukemia, -30.3% (active); with MALME-3M melanoma, -76.7% (active); in the test on MDA-MB-231 breast, -94.1% (active); in the test with SF-268 CNS, -97.8% (active); in the test with SF-295 CNS, -93.8% (active). Further, the growth with SF-539 CNS was -86.4% (active); in the test with UACC-257 melanoma it was -94.9% (active); in the test on M14 melanoma, -83.3% (active).
In the case of `CCOC(=O)C(Cc1ccc(N(CCCl)CCCl)cc1)NC(=O)C(CC(C)C)NC(C)=O` (stereo unspecified), the growth in the test on DU-145 prostate is 14.3%; with K-562 leukemia, 12.6%; in the test with MALME-3M melanoma it was -33% (active); in the test on MDA-MB-231 breast, 51.6%; in the test on RXF 393 renal, -15.5% (active); in the test on SF-268 CNS it was 5.5% (active). Also, the growth in the test with SF-539 CNS was 13.2%; with UACC-257 melanoma it was 24.2%; in the test with M14 melanoma, -4.57% (active).
`[Au+].[N-]=C=O.c1ccc(CN2[CH-]N(Cc3ccccc3)C(c3ccccc3)=C2c2ccccc2)cc1`: the growth in the test with DU-145 prostate was 86.5%; with K-562 leukemia, 20.8%; in the test with MALME-3M melanoma it was 70%; in the test on MDA-MB-231 breast, 86.4%; in the test with RXF 393 renal, 83%; in the test with SF-268 CNS, 84.5%. For the same compound, the values for the growth in the test on SF-539 CNS, in the test with UACC-257 melanoma and in the test on M14 melanoma were 110%, 99.8% and 81.3%, respectively.
As for `CC12CC(=O)C3(SC#N)C(CCC4=CC(=O)CCC43C)C1CCC2=O` (stereo unspecified), the growth with DU-145 prostate is 46.2%; with K-562 leukemia, 89%; in the test with MALME-3M melanoma, 50.2%; with MDA-MB-231 breast, 100%; with RXF 393 renal, 56.5%; with SF-268 CNS it was 101%. Also, the growth was 75.9% in the test with UACC-257 melanoma and 89% with M14 melanoma.
Consider `O=C(NCCN1CC1)C(=O)NCCN1CC1`, for which the growth with DU-145 prostate is 90.2%; with K-562 leukemia, 87.9%; in the test with MALME-3M melanoma it was 103%; with MDA-MB-231 breast, 99.3%; in the test on SF-268 CNS, 77.8%; with SF-295 CNS, 51%. The growth in the test with SF-539 CNS is 101%; with UACC-257 melanoma it was 85.1%; with M14 melanoma it was 92.9%.
With `COC[C@@H]1C[C@@]2(C)[C@@H](CC[C@@H]3[C@@H]2CC[C@@]2(C)[C@H]3CC[C@]2(C)O)CC1=O`, the growth is 102% in the test on DU-145 prostate; 85.8% in the test on K-562 leukemia; 96.4% with MALME-3M melanoma; 116% in the test on MDA-MB-231 breast; 105% with RXF 393 renal; 102% in the test on SF-268 CNS. Also, the growth in the test with SF-539 CNS was 90.7%; in the test on UACC-257 melanoma, 83.2%; in the test on M14 melanoma, 94.5%.
As for `O=C1OCC2=C1C(c1ccccc1)c1cc3c(cc1N2)OCO3` (stereo unspecified), the growth in the test with DU-145 prostate was -36.2% (active); in the test with K-562 leukemia it was 14.5%; in the test on MALME-3M melanoma it was 58%; with MDA-MB-231 breast it was -1.65% (active); in the test on SF-268 CNS, 10.4%; in the test on SF-295 CNS, 6.68% (active). In addition, the results for the growth in the test on SF-539 CNS, in the test on UACC-257 melanoma and in the test with M14 melanoma were 4.21% (active), 35.2% and 10%, respectively.
Consider `C[C@]12CCc3nc(Nc4ccccc4F)sc3C1=CC[C@@H]1[C@@H]2CC[C@]2(C)C(=O)CC[C@@H]12`, for which the growth in the test on DU-145 prostate is 28.4%; with K-562 leukemia, 21.7%; with MALME-3M melanoma, 75.7%; with MDA-MB-231 breast it was 92.5%; in the test with SF-268 CNS it was 78.8%; with SF-295 CNS, 51%. Moreover, the values for the growth with SF-539 CNS, in the test with UACC-257 melanoma and with M14 melanoma were 41.4%, 90.7% and 75.1%, respectively.

For the origin of these results see PubChem BioAssay (NCI).
